The values below come from PubChem BioAssay (NCATS).

Records with an inconclusive call do not appear. Entries that show only a call come without a potency. Calls of active or inactive are those of the source. Calls come from the whole dose curve; as a rule, active = well fitted inhibition curve with a large enough effect; inconclusive = small, poorly fitted or top-dose-only effect; inactive = no such curve, though single readings can be large or run the other way. Where a SMILES comes first, the peptide text is derived from it. The star is where a group is joined. Cbz = O=C(OCc1ccccc1)*; CH2F = FC*
Potency is the fitted concentration of half-maximal effect.

In this assay the test system is Zika virus NS2B-NS3 protease (linked construct). Briefly: Primary screen NINDS Rhodamine qHTS for Zika virus inhibitors (AID 1347160). Note: nearly all actives have a fitted effect of over 55% in size. The following applies: purified NS2B-NS3 protease, Rhodamine110 substrate fluorescence; series mostly up to 33.1 µM. The text has this:
Avindra Nath, Ph.D., National Institute of Neurological Disorders and Stroke (NINDS), Bethesda, MD
Radhakrishnan Padmanabhan, Ph.D., Georgetown University (GU), Washington D.C.
Zika Virus causes congenital defects, including microcephaly and is associated with Guillain-Barre syndrome, eningoencephalitis and myelitis in infected adult. […] Using a target-based approach, we hope to establish a screening paradigm to uncover novel, cell-active NS2B-NS3 protease (Zika Virus) specific inhibitors from NCATS' collection of small molecules using qHTS.
Four assay panel was created to identify potential Zika Virus inhibitors. Namely, (1) GU unlinked NS2B-NS3 AMC tagged protease qHTS, (2) GU unlinked NS2B-NS3 Rhodamine tagged protease qHTS, (3) NINDS linked NS2B-NS3 AMC tagged protease qHTS, (4) NINDS linked NS2B-NS3 Rhodamine tagged protease qHTS. Active compounds were re-acquired and re-screened to confirm inhibition. Inhibitors were further screened against various confirmatory and counterscreens in dose response format.
Early Translation Branch (ETB)
National Center for Advancing Translational Sciences (NCATS), Rockville, MD
National Institute of Health (NIH), Bethesda, Maryland
For the linked assay, Nath lab (NINDS) provided the purified linked NS2B-NS3 protease which is consists of hydrophilic domain of NS2B linked to the NS3 protease domain by a flexible (-[…]-) linker. Control compound aprotinin is obtained from Thermo Scientific (#78432; Waltham, Massachusetts). Rhodamine110 substrate ([N-Cbz]-Nle-Lys-Arg-Arg-Rhod110-Arg-Arg-Lys-Nle-[N-Cbz]) was purchased from either Genscript or Bachem.
1536-well Protease (Rhodamine110 Substrate) Assay:
Briefly, 3 microL of enzyme (25 nM final concentration), in assay buffer (10 mM Tris-HCl pH 8.0 with 0.01% Tween 20) were dispensed into a 1,536-well solid-bottom black plate (Greiner Bio One, Monroe, NC). Twenty-three nL of compounds (final concentration range 7.28 nM to 114 microM) or control Aprotinin (final concentration range 3.47 nM to 114 microM) were transferred via Wako Pin-tool (Wako Automation, Richmond, VA). Samples were incubated (room temperature, protected from light) for 15 minutes followed by a 1 microL Rhodamine110 substrate addition (1.5 microM final concentration). Plates were then immediately read on a ViewLux High-throughput CCD imager (PerkinElmer, Waltham, MA) equipped with FITC fluorescence optics (480(20) nm excitation, 540(25) nm emission), then incubated (room temperature, protected from light) for 15 minutes (~15% conversion). The change in fluorescence intensity over the 15-minute reaction period was normalized against no-inhibitor and no-enzyme controls and the resulting percent inhibition data were fitted to a 4-parameter Hill equation. Aprotinin was used as intraplate control.
(qHTS replaces the single test concentration by a dilution series.)
With `CC1(C)Oc2ncnc(N)c2N=C1c1ccc(C2CCC(CC(=O)O)CC2)cc1` (stereo not given), the Potency entry is “inactive”.
As for `CC1=COC(OC2OC(CO)C(O)C(O)C2O)C2C(CO)CC(OC(=O)/C=C/c3ccc(O)cc3)C12` (stereo not given), the Potency result is “inactive”.
Regarding `CC(=O)O[C@@H]1[C@H](O[C@@H]2O[C@H](CO)[C@@H](O)[C@H](O)[C@H]2O)[C@@H](O[C@@H]2O[C@@H](C)[C@H](O)[C@@H](O[C@@H]3O[C@H](CO)[C@@H](O)[C@H](O)[C@H]3O)[C@H]2O)[C@H](OC(=O)[C@]23CCC(C)(C)C[C@H]2C2=CCC4[C@@]5(C)C[C@H](O)[C@H](O[C@@H]6O[C@H](C(=O)O)[C@@H](O)[C@H](O)[C@H]6O)[C@@](C)(C(=O)O)C5CC[C@@]4(C)[C@]2(C)CC3)O[C@@H]1C` (stereo not given in full), the Potency result was “inactive”.
For `COC(=O)C(CC1CCCC1)c1ccc(S(C)(=O)=O)cc1` (stereo not given), the Potency entry was “inactive”.
For the compound `COc1ccnc2[nH]cc(C(=O)C(=O)N3CCN(C(=O)c4ccccc4)CC3C)c12` (stereo not given), the Potency entry is “inactive”.
Regarding `Fc1cccc(CN(C2=NCCN2)c2c(Cl)cccc2Cl)c1`, the Potency entry was “inactive”.
With `C[C@@H]1C[C@@H](O)[C@@]2(CO)C(CO)=CCC[C@@H]2[C@@]12C[C@@H](c1ccoc1)OC2=O`, the Potency entry is “inactive”.
Next, `CC(=O)NC(Cc1c[nH]c2ccccc(=O)c12)C(=O)O` (stereo not given): 15.8 µM (active); `COc1c2cc(c(O)c1OC)CCCCC(O)CCc1ccc(O)c-2c1` (stereo not given): “inactive”; `COc1cnc(-c2ccc(Cn3c(CC(C)(C)C(=O)O)c(SC(C)(C)C)c4cc(OC[C@@H]5Cc6ccccc6N5C(C)=O)ccc43)cc2)nc1`: 3.16 µM (active).
As for `CCC(C)C(C(=O)O)N1Cc2c(OCC=C(C)C)c(C)c(OC)c(C(=O)O)c2C1=O` (stereo not given), the Potency entry is “inactive”.
For the compound `CC1(C)C[C@H](O)C[C@@]2(C)[C@H]1[C@H](O)C=C1COC(=O)[C@@]12O`, the Potency entry was “inactive”.
In the case of `COC(=O)C1=C[C@@H](O)[C@@H](O)[C@H](O[C@@H]2O[C@H](CO)[C@@H](O)[C@H](O)[C@H]2OC(=O)/C=C/c2ccccc2)C1`, the Potency entry was “inactive”.
On to `C=C1C(OC(C)=O)C(=O)C2C(C)(C)C(O)CCC2(C)C1CC(OC(C)=O)/C(C)=C/COC(C)=O` (stereo not given), for which the Potency result is “inactive”.
As to `COC(=O)CC[C@H](NC(=O)[C@H](CC(C)C)NC(=O)OCc1ccccc1)C(=O)N[C@@H](Cc1cnc[nH]1)C(=O)N[C@@H](CC(=O)OC)C(=O)CF` (Cbz-LE(OMe)HD(OMe)-CH2F), the Potency result was “inactive”.
Consider `O=C(NCC(=O)N1CCCC1)Nc1ccc2ccccc2c1`, for which the Potency result is “inactive”.
With `CCC(C)(C)C1CCc2c(sc(NC(=O)c3ccc(Br)cc3)c2C#N)C1` (stereo not given), the Potency result was “inactive”.
Take `FC(F)(F)Oc1ccc(-c2ccc3nnc(C(F)(F)F)n3c2)cc1`: the Potency result was “inactive”.
Take `C=C(CCO[C@@H]1O[C@H](CO)[C@@H](O)[C@H](O)[C@H]1O)C(=O)O`: the Potency entry was “inactive”.
As for `COc1cccc(CN(C(=O)CC(C)(C)C)C2CC(C(=O)N3CCNCC3)N(Cc3ccc4c(c3)OCO4)C2)c1` (stereo not given), the Potency entry is “inactive”.
With `CC(=O)/C=C/C1(O)C(C)CC(O[C@@H]2O[C@H](CO)[C@@H](O)[C@H](O)[C@H]2O)CC1(C)C` (stereo not given in full), the Potency entry was “inactive”.
On to `C=CCc1ccc(O[C@@H]2O[C@H](CO)[C@@H](O)[C@H](O)[C@H]2O)c(O[C@@H]2O[C@H](CO)[C@@H](O)[C@H](O)[C@H]2O)c1`, for which the Potency entry is “inactive”.
As to `OCC1=C[C@@H](O)[C@@H]2C=CO[C@@H](O[C@@H]3O[C@H](CO)[C@@H](O)[C@H](O)[C@H]3O)[C@H]12`, the Potency result is “inactive”.
As for `CC(C)=CC1C[C@](C)(O)[C@@H]2[C@H]3CCC4[C@@]5(C)CC[C@H](O[C@@H]6OC[C@H](O)[C@H](O[C@@H]7O[C@H](CO[C@@H]8O[C@H](CO)[C@@H](O)[C@H](O)[C@H]8O)[C@@H](O)[C@H](O)[C@H]7O)[C@H]6O[C@@H]6O[C@@H](C)[C@H](O)[C@@H](O)[C@H]6O)C(C)(C)[C@@H]5CC[C@@]4(C)[C@@]34CO[C@@]2(C4)O1` (stereo not given in full), the Potency entry is “inactive”.
Turning to `CC(C)[C@](O)(c1ccc2cc(OC(F)F)c(OC(F)F)cc2c1)c1cn[nH]n1`, the Potency entry is “inactive”.
Take `COc1cc(/C=C/CO[C@@H]2O[C@H](CO)[C@@H](O)[C@H](O)[C@H]2O)cc(OC)c1O[C@@H]1O[C@H](CO)[C@@H](O)[C@H](O)[C@H]1O`: the Potency result is “inactive”.
Turning to `C/C=C1/[C@H](O[C@@H]2O[C@H](CO)[C@@H](O)[C@H](O)[C@H]2O)OC=C(C(=O)OC)[C@H]1CC(=O)OCCc1ccc(OC(=O)C[C@@H]2C(C(=O)OC)=CO[C@@H](O[C@@H]3O[C@H](CO)[C@@H](O)[C@H](O)[C@H]3O)/C2=C/C)cc1`, the Potency entry was “inactive”.
Next, `COc1cc(O)cc(C)c1C(=O)O[C@H]1[C@@H](O)[C@@H](n2ccc(=O)[nH]c2=O)O[C@@H]1CO`: “inactive”.
`C=CC(C)(O)CCC1C(C)(O)CCC2C(C)(C)CCCC21C` (stereo not given): the Potency entry was “inactive”.
Take `CC(CC(C)O[C@@H]1O[C@H](CO)[C@@H](O)[C@H](O)[C@H]1O)OC(=O)/C=C/c1ccc(O)cc1` (stereo not given in full): the Potency was 12.6 µM (active).
Turning to `COc1cc(C(CO)CO[C@@H]2O[C@H](CO)[C@@H](O)[C@H](O)[C@H]2O)ccc1O` (stereo not given in full), the Potency result was “inactive”.
Take `CC(C)CC(=O)OC[C@@]1(O)C[C@@]23CC[C@H]4[C@@](C)(CCC[C@@]4(C)C(=O)O)[C@@H]2CC[C@@H]1C3`: the Potency result is “inactive”.
Regarding `OC[C@H]1O[C@@H](OC[C@H]2O[C@@H](OCc3ccccc3)[C@H](O)[C@@H](O)[C@@H]2O)[C@H](O)[C@@H](O)[C@@H]1O`, the Potency result is “inactive”.
Next, `CC(=O)NCC1CN(c2ccc(-c3ccc(CNCc4cn[nH]n4)cc3)c(F)c2)C(=O)O1` (stereo not given): “inactive”; `COc1ccc(CCC(=O)c2c(O)cc(O[C@@H]3O[C@H](CO)[C@@H](O)[C@H](O)[C@H]3O[C@@H]3O[C@@H](C)[C@H](O)[C@@H](O)[C@H]3O)cc2O)cc1O`: “inactive”; `O=C(NCCN1CCCC1)c1cc(-c2ccc(CN3CCOCC3)cc2)nc2ccc(F)cc12`: “inactive”.
Take `O=C1C[C@@]2(C(=O)N1)C(=O)N(Cc1ccc(Br)cc1F)C(=O)c1cccn12`: the Potency result is “inactive”.
Regarding `COc1cc(C2OCC3(O)C(c4ccc(O[C@@H]5O[C@H](CO)[C@@H](O)[C@H](O)[C@H]5O)c(OC)c4)OCC23O)ccc1O` (stereo not given in full), the Potency entry was “inactive”.
Next, `CC1OC(O[C@@H]2[C@@H](O)[C@H](OC(=O)[C@]34CCC(C)(C)C[C@H]3C3=CCC5[C@@]6(C)CC[C@H](O[C@@H]7O[C@H](C(=O)O)[C@@H](O)[C@H](O[C@@H]8OC[C@@H](O)[C@H](O)[C@H]8O)[C@H]7O[C@@H]7O[C@H](CO)[C@H](O)[C@H](O)[C@H]7O)[C@@](C)(C=O)C6CC[C@@]5(C)[C@]3(C)C[C@H]4O)O[C@H](C)[C@@H]2OC2OC(C)C(OC3OCC(O)C(O)C3O)C(O)C2O)C(O)C(O)C1O` (stereo not given in full): “inactive”.
As for `CC(C)C1C(OC(=O)/C=C/c2ccccc2)CC2(C)OC2CCC2(C)OC2C1O` (stereo not given), the Potency entry is “inactive”.
